Source: PubChem BioAssay AID2685 (National Center for Advancing Translational Sciences (NCATS), 2010)
The campaign covered roughly 320,000 compounds. About 2,100 (0.66%) were called active. Not shown: some 53% with an inconclusive outcome. The call rests on the fitted dose curve; in most records, active means well fitted inhibition curve with a large enough effect in the signal ratio, with a control signal flat (not every such curve was filed as active); inconclusive means small, poorly fitted or top-dose-only effect, or effect the other way, or a change in a side signal; inactive means flat fitted curve, though single readings scatter; the % refers to the signal ratio. Only a selection was taken, and actives are over-represented in it overall.

Assay: qHTS Assay for Lipid Storage Modulators in Drosophila S3 Cells;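 on cell number change: cells counted by Cell Tracker Red CMTPX staining in the red channel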; on lipid storage change, negative = inhibition: on the % scale 0 is the no-effect control and ±100 the full control effect
Settings: BODIPY lipid droplet fluorescence, 18-24 h, cells fed with added oleic acid; cell number change: measured here: cell count max response; series mostly up to 46.1 µM; lipid storage change, negative = inhibition: at the top concentration
Summary of the method: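 Laser-scanning cytometry quantifies lipid droplet accumulation (500–530 nm total intensity; droplet/cell object ratio) in oleic acid-fed (400 uM added) Drosophila S3 cells treated with a concentration series. 20 uM Triacsin C defined 100% inhibition.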
Potency means the concentration at half of the fitted maximal effect.

Structure (SMILES) | lipid storage change, negative = inhibition | cell number change [%] | outcome | Potency
O=C(NC1CCCC1)C(c1ccsc1)N(C(=O)Cc1cccs1)c1ccc(F)cc1 (stereo unspecified) | -14.8% (inactive) | -21.2 | – | –
Cc1cc(N2CCN(S(=O)(=O)Cc3ccccc3)CC2)n2ncnc2n1 | – | – | inactive | –
Cn1c(C(=O)N2CCN(c3ccc(Cl)cc3)CC2)cc2c(=O)[nH]c3ccccc3c21 | – | 18.3 | inactive | –
Cc1ccc(NC(=O)c2c(C)nn(-c3ccccc3)c2Cl)c(C)c1 | 1.17% (inactive) | -13.2 | – | –
N#Cc1ccccc1OCC(=O)NCC(c1ccc(F)cc1)N1CCOCC1 (stereo unspecified) | 14.4% (inactive) | 17.7 | – | –
Cc1ccc(S(=O)(=O)NNC(=O)c2csnn2)cc1 | -10.6% (inactive) | – | – | –
CCCNC(=O)CN(C)S(=O)(=O)c1ccc(F)cc1 | -19.4% (inactive) | -1.04 | – | –
COc1ccccc1NC(=O)Nc1cccc(NC(C)=O)c1 | -4.12% (inactive) | -3.02 | – | –
Cc1cc(C)c(S(=O)(=O)NCCCn2ccnc2)cc1C | 10.5% (inactive) | 4.74 | – | –
CC1=C(C(=O)N(C)C)C(c2ccc(Cl)c(Cl)c2)NC(=O)N1 (stereo unspecified) | – | -24.5 | – | 3.66 µM (active)
Cc1noc(C)c1COc1ccc(C(=O)O)cc1 | 3.4% (inactive) | 4.42 | – | –
O=C(O)c1cccc2c1C(=O)N(c1ccccc1)C2 | 7.94% (inactive) | -2.23 | – | –
Oc1ccc(Br)cc1/C=N/N1CCN(Cc2cccc3ccccc23)CC1 | 1.32% (inactive) | 17 | – | –
CCOc1ccccc1CNC(=O)CCCn1ncn2c(cc3occc32)c1=O | – | -5.42 | – | 29.1 µM (active)
CCC(C)C(NC(=O)OCc1ccccc1)C(=O)NC(Cc1ccc(O)cc1)C(=O)OC (stereo unspecified) | 4.97% (inactive) | 15.2 | – | –
N=c1c(C(=O)NCc2ccccc2)cc2c(=O)n3ccccc3nc2n1CCCN1CCOCC1 | – | -5.03 | inactive | –
CCCS(=O)(=O)N1CCN(C(=O)c2cccnc2)CC1 | – | – | inactive | –
O=C1OCC(CO)(CO)N=C1NNc1ccccc1Cl | – | – | inactive | –
CC(C)[C@H](NC(=O)NCc1ccc(Cl)cc1)C(=O)O | – | – | inactive | –
Cc1ccc(C)c(-n2c(SCC(=O)O)nc3sc4c(c3c2=O)CCCC4)c1 | – | 13 | – | 0.116 µM (active)
Cc1ccc(S(=O)(=O)N2CCOCC2)cc1NC(=O)COc1ccc(C(=O)c2ccccc2)cc1 | – | 12.9 | – | 7.31 µM (active)
CCOc1nc(SC(C(C)=O)C(=O)Nc2ccccc2)nc(N(C)C)n1 (stereo unspecified) | 3.93% (inactive) | -9.19 | – | –
CCCc1cc(=O)oc2cc(C)cc(OCC(=O)NCc3cccnc3)c12 | – | -12.5 | inactive | –
Cc1nn(-c2ccccc2)c(C)c1-c1ccccc1O | – | -20.1 | – | 7.31 µM (active)

Structure (SMILES) | lipid storage change, negative = inhibition | cell number change [%] | outcome | Potency
CCOC(=O)COc1ccc(S(=O)(=O)N2CCN(C(=O)OCC)CC2)cc1 | 15% (inactive) | -5.47 | – | –
CCN1C(=O)N(c2ccc(C(C)=O)cc2)S(=O)(=O)c2ccccc21 | 20.2% (inactive) | 7.75 | – | –
O=C(O)CCN=CC1=C(O)CC(c2ccccc2)CC1=O (stereo unspecified) | – | 15.8 | – | 1.03 µM (active)
Cn1nccc1C(=O)N/N=C/c1c(O)ccc2ccccc12 | – | -2.67 | – | 14.6 µM (active)
O=C(O)c1ccccc1C(=O)N1CCN(C(=O)c2ccccc2Cl)CC1 | 2.44% (inactive) | 18.7 | – | –
CCOC(=O)C(=O)NC(C)CCc1ccccc1 (stereo unspecified) | -6.25% (inactive) | -12.3 | – | –
CN1C(=O)/C(=C/c2ccc(O)c([N+](=O)[O-])c2)N(C)C1=S | 3.49% (inactive) | 0.447 | – | –
CCc1cc(C(=O)N2CCN(S(=O)(=O)c3cc(C)ccc3C)CC2)sc1C | – | -8.23 | – | 20.6 µM (active)
N=c1c(C(=O)NCc2ccco2)cc2c(=O)n3ccccc3nc2n1C1CCCC1 | – | 10.3 | – | 0.651 µM (active)
CC(C)CCNC(=O)C(C)N(Cc1ccc(F)cc1)C(=O)c1ccc(CN2CCOCC2)o1 (stereo unspecified) | – | -9.3 | inactive | –
O=c1c2cc3c(nc2[nH]c(=S)n1-c1ccccc1)CCCC3 | -3.75% (inactive) | 8.9 | – | –
CN1CCC(N(C)CC(O)c2ccccc2)CC1 (stereo unspecified) | -18.8% (inactive) | -4.15 | – | –
COc1ccc(OC)c(NC2c3ncccc3C(=O)N2Cc2ccco2)c1 (stereo unspecified) | – | – | inactive | –
O=C(COC(=O)c1cc2ccccc2o1)NCc1ccco1 | – | -22.2 | – | 0.206 µM (active)
Cc1ccc(S(=O)(=O)N(C)/N=C/C=C/c2ccccc2)cc1 | – | -10.7 | inactive | –
COc1ccc(C2=NS(=O)(=O)N(C)C(C(=O)Nc3ccc(C(C)=O)cc3)=C2)cc1OC | 0.308% (inactive) | 3.67 | – | –
COc1ccc(NC(=O)Cn2ccc3c(OC)cccc3c2=O)cc1 | – | 0.407 | inactive | –
OCC(O)C(O)C(O)C(O)C1NCCS1 (stereo unspecified) | 0.23% (inactive) | 16.2 | – | –
CC(C)CC(=O)Nc1ccc(C(=O)CN2CCC(C)CC2)cc1 | 6.1% (inactive) | 11.5 | – | –
COc1ccccc1NC(=O)NN1CCCCC1 | – | 17.6 | – | 0.58 µM (active)
O=C(OCC(=O)N1CCCC1)c1c(Cl)ccc(Cl)c1Cl | – | 9.01 | – | 2.91 µM (active)
O=C(Cc1csc(NC(=O)Nc2ccc(Cl)cc2)n1)NC1CCCC1 | – | – | inactive [at 0.0737 µM] | –
O=C1CN(S(=O)(=O)c2ccccc2)CCN1S(=O)(=O)c1ccccc1 | – | -1.6 | inactive | –
CC(=O)Cn1c(C(F)(F)F)nc2ccccc21 | -2.72% (inactive) | -7.24 | – | –

Structure (SMILES) | lipid storage change, negative = inhibition | cell number change [%] | outcome | Potency
Cc1ccccc1C(=O)NNC(=O)c1ccoc1C | 13.5% (inactive) | 21.8 | – | –
CCCNS(=O)(=O)c1cccc(C(=O)OCc2cc(=O)oc3cc(OC)ccc23)c1 | – | 20.2 | – | 0.326 µM (active)
COc1ccc(C(=O)CSc2nnnn2Cc2ccccc2)cc1 | – | 14.6 | inactive | –
COc1c2ccc(C(=O)NCCCCc3ccccc3)cc2nn1C | – | -13.1 | inactive | –
CC(C(=O)NCC1(c2ccccc2)CCCC1)N1CCOCC1 (stereo unspecified) | – | 9.07 | inactive | –
Cc1ccc(CNC(=O)C2CCCN(S(=O)(=O)c3cnc[nH]3)C2)cc1 (stereo unspecified) | -2.15% (inactive) | -11.5 | – | –
O=C(/C=C/c1ccco1)c1ccc(NC(=O)C23CC4CC(CC(C4)C2)C3)cc1 | – | -23.6 | – | 16.4 µM (active)
COc1ccc(Cl)cc1S(=O)(=O)N(C)CC(=O)NCc1ccc2c(c1)OCO2 | -3.57% (inactive) | 13.5 | – | –
COc1ccc2nc(SCC(=O)NC3CCCCC3)[nH]c2c1 | 7.03% (inactive) | 19.4 | – | –
Cc1ccc(/C=N/NC(=O)CSc2nc3ccccc3[nH]2)o1 | – | 23.1 | inactive | –
CCOc1cccc(CNCCO)c1OCc1ccc(Cl)cc1 | 10.9% (inactive) | -0.0822 | – | –
CC(C)NS(=O)(=O)c1ccc(CCC(=O)NCc2ccccn2)cc1 | – | 6.74 | inactive | –
COc1ccc([N+](=O)[O-])cc1NC(=S)NC(C)=O | -18.5% (inactive) | 0.615 | – | –
Cc1cccc2cc(COC(=O)C3CCCCC3)c(=O)[nH]c12 | – | 10.5 | inactive | –
CN(C)CC(C)(C)CNS(=O)(=O)c1ccc(Cl)cc1 | 1.02% (inactive) | 27.8 | – | –
O=C(CCC(=O)c1ccc(F)cc1)Nc1cccc(C(F)(F)F)c1 | -22% (inactive) | -4.38 | – | –
FC(F)(F)c1cccc(-c2ccn3ncnc3n2)c1 | 8.44% (inactive) | 16.1 | – | –
Cc1cc(C)cc(NC(=O)CSc2nc3ccccc3nc2N2CCCCC2)c1 | – | 10.1 | inactive | –
Cc1c(C(=O)N(Cc2ccc(Cl)cc2)C2CCS(=O)(=O)C2)oc2ccccc12 (stereo unspecified) | – | -19.8 | – | 9.2 µM (active)
O=C(CCC(=O)OC(C(=O)c1ccccc1)c1ccccc1)Nc1ccccc1 (stereo unspecified) | – | -23.6 | – | 0.731 µM (active)
CC(C)N(C(=O)Cn1c(=O)oc2ccccc21)c1ccccc1 | -14.7% (inactive) | 12.3 | – | –
Cc1ccc(NC(=O)C(C)OC(=O)COc2cccc(C(F)(F)F)c2)cc1 (stereo unspecified) | 4.89% (inactive) | 3.29 | – | –
Cc1ccsc1C(=O)Nc1ccc(C(=O)O)cc1 | – | – | inactive | –
OCCC1CN(Cc2cc3c(cc2Cl)OCO3)CCN1C1CCCCC1 (stereo unspecified) | 18% (inactive) | 2.14 | – | –

Structure (SMILES) | lipid storage change, negative = inhibition | cell number change [%] | outcome | Potency
COCCNS(=O)(=O)c1ccc(-c2ccc(Cl)cc2)cc1 | -0.344% (inactive) | 8.47 | – | –
OC(COc1ccccc1)CN1CCOCC1 (stereo unspecified) | 0.356% (inactive) | 9.9 | – | –
C#CCOCCOCCOCCNc1nc(N2CCN(C(=O)[C@H](CCC(=O)O)n3cc(C(N)CO)nn3)CC2)nc(N2CCN(C(=O)[C@H](Cc3cc4ccccc4[nH]3)n3cc(C(N)[C@H](C)CC)nn3)CC2)n1 (stereo partly specified) | -13% (inactive) | 10.5 | – | –
CCc1ccc(CNC(=O)C2CCN(S(=O)(=O)N3CCC4(CC3)OCCO4)CC2)cc1 | 2.59% (inactive) | 0.101 | – | –
COc1ccc([C@H]2CC(=O)C=C(c3ccc4c(c3)OCO4)C2)cc1 | -9.07% (inactive) | 2.65 | – | –
O=C(NNC(=S)NC1CC2C=CC1C2)c1cccnc1 (stereo unspecified) | 2.66% (inactive) | 2.14 | – | –
COc1ccc(NC(=O)CN(C)C(=O)c2ccc(COc3ccccc3)cc2)cc1 | – | -6.23 | inactive | –
CN1C(=O)/C(=C/c2cccc(Cl)c2)Sc2ccc(C(=O)N3CCOCC3)cc21 | – | – | inactive | –
C/C(=N\NC(=O)c1ccc(C)cc1)c1c(C)[nH]n(-c2ccccc2)c1=O | – | -9.89 | – | 9.2 µM (active)
Cc1ccc2c(c1)/C(=C/c1ccc(F)cc1)C(=O)N2 | 22% (inactive) | 18 | – | –
CCN(CC)c1ccc(/C=N/NC(=S)NC)c(O)c1 | -4.58% (inactive) | 2.22 | – | –
Cc1cccc(C)c1NS(=O)(=O)c1ccc(-c2ccc(=O)[nH]n2)o1 | – | -21.6 | – | 16.4 µM (active)
Cc1ccc(CNC(=O)c2ccc(N3CCC4(CC3)CC(c3cccc(Br)c3)=NO4)c(NC(=O)c3ccco3)c2)cc1 | -0.741% (inactive) | -15.2 | – | –
O=C1c2ccccc2C(=O)N1Cc1ccccn1 | -22.3% (inactive) | -28 | – | –
CN(c1ccccc1)S(=O)(=O)c1cccc(NC(=O)c2ccncc2)c1 | – | 0.47 | inactive | –
O=C(O)c1ccc(COc2ccc(Cl)cc2)o1 | – | -10.6 | – | 25.9 µM (active)
O=C(Nn1c(=O)[nH]c2ccsc2c1=O)c1ccccc1 | -5.8% (inactive) | -16.2 | – | –
CCOC(=O)c1sc2nc(C)nc(SCC(=O)NC(C)CCc3ccccc3)c2c1C (stereo unspecified) | – | – | inactive | –
CCOC(=O)C1=C(C)N=c2s/c(=C\c3ccc(OCC(=O)O)c(OC)c3)c(=O)n2C1c1ccc(OC)cc1 (stereo unspecified) | 21.8% (inactive) | 8.11 | – | –
Cc1ccc(CS(=O)Cc2ccc(C(=O)N3CCN(c4ccccn4)CC3)o2)cc1 (stereo unspecified) | – | – | – | 7.31 µM (active)
COc1cc(/C=C2\CC/C(=C\c3ccc(OCCO)c(OC)c3)C2=O)ccc1OCCO | – | 11.6 | – | 16.4 µM (active)
O=C1ON=C(c2ccccc2)/C1=C/c1cccnc1 | -24.6% (inactive) | 4.4 | – | –
CC(C(=O)NCc1ccc2c(c1)OCO2)N(c1ccccc1)S(C)(=O)=O (stereo unspecified) | 6.83% (inactive) | 7.31 | – | –
O=C(Nc1nc2ccc(F)cc2s1)c1ccc(N2CCCC2=O)cc1 | -0.195% (inactive) | -14.4 | – | –
